Assay results from the supplement of paper PMC8728848.
Many of the other results were omitted from the sample, so the strongest signals are more common in it than they were.

What was measured:
Test in all cases: glycan array binding signal (z-score within array); higher = stronger binding
Settings in all cases: glycan notation: IUPAC condensed, linker removed
[1] = target: GalNAc(b1-3)Gal(a1-4)Gal(b1-4)GlcNAc
Method in brief: (§1)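 Columns mapping to the same glycan were averaged after glycan names were converted to IUPAC-condensed notation. The data come from 3228 arrays in the Consortium for Functional Glycomics database, limited to those with an available protein sequence. Binding is reported as a within-array Z-score averaged across arrays of one protein sequence and across linkers.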

GalNAc3S(b1-4)GlcNAc = target: GalNAc3S(b1-4)GlcNAc
Method in brief: as §1

[2] = target: GlcNAc(a1-4)Gal(b1-4)GlcNAc(b1-3)Gal(b1-4)Glc
Method in brief: as §1

[3] = target: GlcNAc(a1-6)Gal(b1-4)GlcNAc
Method in brief: as §1

[4] = target: GlcNAc(b1-2)[GlcNAc(b1-4)]Man(a1-3)[GlcNAc(b1-4)][GlcNAc(b1-2)[GlcNAc(b1-6)]Man(a1-6)]Man(b1-4)GlcNAc(b1-4)GlcNAc
Method in brief: as §1

[5] = target: GlcNAc(b1-3)Gal(b1-4)GlcNAc(b1-2)Man(a1-3)[GlcNAc(b1-3)Gal(b1-4)GlcNAc(b1-2)Man(a1-6)]Man(b1-4)GlcNAc(b1-4)[Fuc(a1-6)]GlcNAc
Method in brief: as §1

[6] = target: GlcNAc(b1-3)Gal(b1-4)GlcNAc(b1-3)Gal(b1-4)GlcNAc(b1-3)GalNAc
Method in brief: as §1

Man(a1-6)Man = target: Man(a1-6)Man
Method in brief: as §1

Man(b1-4)GlcNAc = target: Man(b1-4)GlcNAc
Method in brief: as §1

Neu5Ac(a2-3)Gal = target: Neu5Ac(a2-3)Gal
Method in brief: as §1

[7] = target: Neu5Ac(a2-3)Gal(b1-3)GalNAc(b1-4)[Neu5Ac(a2-3)]Gal(b1-4)Glc
Method in brief: as §1

[8] = target: Neu5Ac(a2-3)Gal(b1-3)GalNAc(b1-4)[Neu5Ac(a2-8)Neu5Ac(a2-3)]Gal(b1-4)Glc
Method in brief: as §1

[9] = target: Neu5Ac(a2-3)Gal(b1-3)GlcNAc(b1-2)Man(a1-3)[Neu5Ac(a2-3)Gal(b1-3)GlcNAc(b1-2)Man(a1-6)]Man(b1-4)GlcNAc(b1-4)GlcNAc
Method in brief: as §1

[10] = target: Neu5Ac(a2-3)Gal(b1-4)GlcNAc(b1-6)[Neu5Ac(a2-3)Gal(b1-3)]GalNAc
Method in brief: as §1

[11] = target: Neu5Ac(a2-3)[Neu5Ac(a2-6)]GalNAc
Method in brief: as §1

[12] = target: Neu5Ac(a2-6)Gal(b1-4)GlcNAc(b1-2)Man
Method in brief: as §1

[13] = target: Neu5Ac(a2-6)Gal(b1-4)GlcNAc(b1-2)Man(a1-6)[Man(a1-3)]Man(b1-4)GlcNAc(b1-4)GlcNAc
Method in brief: as §1

[14] = target: Neu5Ac(a2-6)Gal(b1-4)GlcNAc(b1-3)Gal(b1-4)GlcNAc(b1-2)Man(a1-3)[Neu5Ac(a2-6)Gal(b1-4)GlcNAc(b1-3)Gal(b1-4)GlcNAc(b1-2)Man(a1-6)]GalNAc
Method in brief: as §1

[15] = target: Neu5Ac(a2-6)GlcNAc(b1-4)GlcNAc
Method in brief: as §1

[16] = target: Neu5Ac(a2-6)GlcNAc(b1-4)GlcNAc(b1-4)GlcNAc
Method in brief: as §1

[17] = target: Neu5Ac(a2-8)Neu5Ac(a2-3)Gal(b1-4)GlcNAc
Method in brief: as §1

[18] = target: Neu5Ac(a2-8)Neu5Ac(a2-8)Neu5Ac(a2-8)Neu5Ac(a2-3)[GalNAc(b1-4)]Gal(b1-4)Glc
Method in brief: as §1

[19] = target: Neu5Ac9Ac(a2-3)Gal(b1-4)GlcNAc
Method in brief: as §1

Neu5Gc(a2-6)GalNAc = target: Neu5Gc(a2-6)GalNAc
Method in brief: as §1

[20] = target: Neu5Gc(a2-8)Neu5Gc(a2-3)Gal(b1-4)GlcNAc
Method in brief: as §1

B1: Awp3 (Candida glabrata), B4UN32 (protein)
chain: MISFVTLLAILGLLSISWADQTVRSVAGDQRVTDPVIVGDNSILDYYGGSNYDFSNNFEIGRGTLYIGKESYFSSFQSAPTDVPNSFHLLIKNTNNLQNNGQFIIENIKRHANQCSNSSIQVFPINFQNDGEFEIISGGVEGRCCLPTSVIAPQNFLNNGKFYYKVLTDTGSIYSGSCMQNVDIGASTTTTVNNNLWEFTGSINAQINGAVSGAAQINLDGSNMFVNANTFSGQVVNLINGGSFLQTSDPLSNIVVINGLGTSDTGVTSIAVKGKGKSFTYNPSSGIVKLTTVEGKTYAYQIGCGYNTKKFITNNDSGASYESADNFFVLTYSEPYSPQTCQLENSSIFSSNFISTSTSSSSSSSSASSLPSSMSSSLPSSLSSSLSSSLSSSMSSSMSSLFIIPPPYTTTRSSGSSIIDTEIVSFYSTTDSPGHTITGTTTTTLYGPHTHSSVSTPSSSSESSTTSNSSIESSSLPHTSVSSTPESSITPSSNTISSSPTSDFSSVQSSSIMESSSVVASSSVINSSSIVDSSSSSASSLPSSMSSSLSSSMSSSLPSSMSSSLSSSLSSSLSSSMSSSMSSLFIIPPPYTTTRSSGSSIIDTEIVSFYSTTDSPGHTITGTTTTTLYGPHTHSSVSTPSSSSESSTTSNSSIESSSLPHTSVSSTPESSITPSSNTISSSPTSDFSSVQSSSIMESSSVVASSSVINSSSIVDSSSSSASSLPSSMPSSLPSSMSSSLSSSMSSSLSSSLSSSLSSSMSSSMSSLFIIPPPYTTTRSSGSSIIDTEIVSFYSTTDSPGHTITGTTTTTLYGPHTHSSVSTPSSSSESSTTSNSSIESSSLPHTSVSSTPESSITPSSNTISSSPTSDFSSVQSSSIMESSSVVASSSATQSSSVINSSSIVDSSSSSASSLPSSMPSSLPSSLSSSLSSSLSSSMSSSMSSLFIIPPPYTTTRSSGSSIIDTEIVSFYSTTDSPGHTITGTTTTTLYESSIYSSSSSTIQESELSNTSRTTMTSNSSVSISSTSSRSSFSNTKSSTIVISQSASLPDSKTDIILSTSSNIGYSSRSLLSDLGTSISDSDIHHSVLHSTESYSSNESGTNPFTSIASLSNFIPESSSHTSTALGSENSVISSDILTTMSHPVATNSGDKPTTPKRSEQVSTTMTSSGPTPDTSSFDTDGMSAYSRPEFTTNSLEVNKSSTSQLGNNKQTFSNLQLESTRPHSENEVDNNTRLLQSIQQSSTYGTNNVNPLSPTGSISIPLTEDGQGDNNNWNSPATNDLCTQISFNLTATTITVTDRITITDSIHDISSEVITSYIYQTIVDQKTVTQTVDGKSLANKMSSIPKPSSRSLIQPQPPVAIELQEGAASTSRVSLVSLFISIILVLL
B1 was tested. Which “glycan array binding signal (z-score)” value [1] did it give?
The value was 0.048.

And the “glycan array binding signal (z-score)” value (GalNAc3S(b1-4)GlcNAc)?
Its value is 3.17.

And the “glycan array binding signal (z-score)” value [2]?
The value was -0.466.

And the “glycan array binding signal (z-score)” value [3]?
The value was -0.59.

What about the “glycan array binding signal (z-score)” value [4] of the same binder?
The value was -1.54.

What about the “glycan array binding signal (z-score)” value [5] of the same binder?
Its value is 2.04.

And the “glycan array binding signal (z-score)” value [6]?
The value was 0.914.

And the “glycan array binding signal (z-score)” value (Man(a1-6)Man)?
Its value is 0.889.

And the “glycan array binding signal (z-score)” value (Man(b1-4)GlcNAc)?
Its value is 0.34.

And the “glycan array binding signal (z-score)” value (Neu5Ac(a2-3)Gal)?
The value was -1.36.

What about the “glycan array binding signal (z-score)” value [7] of the same binder?
Its value is -0.398.

What about the “glycan array binding signal (z-score)” value [8] of the same binder?
Its value is -0.714.

What about the “glycan array binding signal (z-score)” value [9] of the same binder?
The value was 0.813.

And the “glycan array binding signal (z-score)” value [10]?
Its value is -2.35.

And the “glycan array binding signal (z-score)” value [11]?
Its value is -0.108.

And the “glycan array binding signal (z-score)” value [12]?
Its value is -0.199.

And the “glycan array binding signal (z-score)” value [13]?
The value was 0.591.

And the “glycan array binding signal (z-score)” value [14]?
The value was 3.08.

What about the “glycan array binding signal (z-score)” value [15] of the same binder?
The value was 2.86.

What about the “glycan array binding signal (z-score)” value [16] of the same binder?
Its value is 2.42.

And the “glycan array binding signal (z-score)” value [17]?
The value was -1.76.

What about the “glycan array binding signal (z-score)” value [18] of the same binder?
The value was 1.87.

And the “glycan array binding signal (z-score)” value [19]?
Its value is -0.226.

And the “glycan array binding signal (z-score)” value (Neu5Gc(a2-6)GalNAc)?
Its value is -0.186.

What about the “glycan array binding signal (z-score)” value [20] of the same binder?
Its value is 0.721.
